Bioassay records as filed in PubChem BioAssay.
aDG glyco act = activators of alpha-DG glycosylation, primary screen, uHTS, Pro5-aDG cells, AlphaScreen | alpha-DG glycosylation AlphaScreen (IIH6); 0% Pro5, 100% B10-LARGE cell signal | activation, % at 10 µM | 360,000 compounds, 0.22% hits | AID 624168, 2012;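 active = activation of at least 8% versus controls, or a plate z-score of at least 8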;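 also: Pro5 are CHO cells carrying HIG-tagged alpha-DG that lacks glycosylation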
H9c2 protect = cardioprotection against H2O2-induced cell death, primary screen, uHTS, H9c2 cells, ATPLite luminescence | H9c2 cardiomyocytes, H2O2 injury protection, 2 h | protection from H2O2 cell death, % at 20 µM | 360,000 compounds, 0.63% hits | AID 588492, 2011;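 active = compounds giving at least 50% protection of heart cells from peroxide-induced death in the single-dose screen, raw or plate-pattern-corrected value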;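 also: 0% = DMSO wells with peroxide and 100% = DMSO wells without peroxide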
CR mimetic SO = reduction of superoxide in aged yeast, primary screen, HTS; AID 2690, 2010; S. cerevisiae aged cells, superoxide DHE fluorescence; hits give low values; 330,000 compounds, 0.18% hits; superoxide response (% of plate mean), % at 10 µM;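 active = superoxide response under a set limit, about three screen SD below normal, cut at about 65% in these data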;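 also: yeast aged for seven days with compound at 30 °C before DHE staining; 100% = average MFI of all compound-treated wells on the plate with controls excluded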
SUMO Mot1 rescue = yeast Mot1-301 growth rescue at high temperature, primary screen, SUMOylation pathway inhibitor project, S. cerevisiae, ATP luminescence, 38.5C | S. cerevisiae Mot1-301 growth rescue; percent above DMSO median, 100 means doubled | 320,000 compounds, 1% hits | growth rescue, % at 18.8 µM;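 active = every valid replicate shows activation above 250% relative to neutral control wells; inactive = the rest, any valid replicate at or below 250%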;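 also: OY570 slx delta 5 strain wells were the positive control but not used for scaling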
FAS-TE inh = FAS thioesterase domain inhibitors, primary screen, biochemical, fluorescence intensity, uHTS | AID 602261, 2012 | recombinant FAS-TE, OMFH fluorogenic substrate, fluorescence endpoint | 360,000 compounds, 0.67% hits | inhibition, % at 15 µM | Fatty acid synthase (Homo sapiens), P49327;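 active = compounds whose normalised, plate-corrected inhibition of enzyme fluorescence in the single-dose primary screen is 50% or more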;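 also: 0% = DMSO with enzyme and 100% = substrate without enzyme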
Target sequence (P49327 whole entry, looked up, the tested form may be a part): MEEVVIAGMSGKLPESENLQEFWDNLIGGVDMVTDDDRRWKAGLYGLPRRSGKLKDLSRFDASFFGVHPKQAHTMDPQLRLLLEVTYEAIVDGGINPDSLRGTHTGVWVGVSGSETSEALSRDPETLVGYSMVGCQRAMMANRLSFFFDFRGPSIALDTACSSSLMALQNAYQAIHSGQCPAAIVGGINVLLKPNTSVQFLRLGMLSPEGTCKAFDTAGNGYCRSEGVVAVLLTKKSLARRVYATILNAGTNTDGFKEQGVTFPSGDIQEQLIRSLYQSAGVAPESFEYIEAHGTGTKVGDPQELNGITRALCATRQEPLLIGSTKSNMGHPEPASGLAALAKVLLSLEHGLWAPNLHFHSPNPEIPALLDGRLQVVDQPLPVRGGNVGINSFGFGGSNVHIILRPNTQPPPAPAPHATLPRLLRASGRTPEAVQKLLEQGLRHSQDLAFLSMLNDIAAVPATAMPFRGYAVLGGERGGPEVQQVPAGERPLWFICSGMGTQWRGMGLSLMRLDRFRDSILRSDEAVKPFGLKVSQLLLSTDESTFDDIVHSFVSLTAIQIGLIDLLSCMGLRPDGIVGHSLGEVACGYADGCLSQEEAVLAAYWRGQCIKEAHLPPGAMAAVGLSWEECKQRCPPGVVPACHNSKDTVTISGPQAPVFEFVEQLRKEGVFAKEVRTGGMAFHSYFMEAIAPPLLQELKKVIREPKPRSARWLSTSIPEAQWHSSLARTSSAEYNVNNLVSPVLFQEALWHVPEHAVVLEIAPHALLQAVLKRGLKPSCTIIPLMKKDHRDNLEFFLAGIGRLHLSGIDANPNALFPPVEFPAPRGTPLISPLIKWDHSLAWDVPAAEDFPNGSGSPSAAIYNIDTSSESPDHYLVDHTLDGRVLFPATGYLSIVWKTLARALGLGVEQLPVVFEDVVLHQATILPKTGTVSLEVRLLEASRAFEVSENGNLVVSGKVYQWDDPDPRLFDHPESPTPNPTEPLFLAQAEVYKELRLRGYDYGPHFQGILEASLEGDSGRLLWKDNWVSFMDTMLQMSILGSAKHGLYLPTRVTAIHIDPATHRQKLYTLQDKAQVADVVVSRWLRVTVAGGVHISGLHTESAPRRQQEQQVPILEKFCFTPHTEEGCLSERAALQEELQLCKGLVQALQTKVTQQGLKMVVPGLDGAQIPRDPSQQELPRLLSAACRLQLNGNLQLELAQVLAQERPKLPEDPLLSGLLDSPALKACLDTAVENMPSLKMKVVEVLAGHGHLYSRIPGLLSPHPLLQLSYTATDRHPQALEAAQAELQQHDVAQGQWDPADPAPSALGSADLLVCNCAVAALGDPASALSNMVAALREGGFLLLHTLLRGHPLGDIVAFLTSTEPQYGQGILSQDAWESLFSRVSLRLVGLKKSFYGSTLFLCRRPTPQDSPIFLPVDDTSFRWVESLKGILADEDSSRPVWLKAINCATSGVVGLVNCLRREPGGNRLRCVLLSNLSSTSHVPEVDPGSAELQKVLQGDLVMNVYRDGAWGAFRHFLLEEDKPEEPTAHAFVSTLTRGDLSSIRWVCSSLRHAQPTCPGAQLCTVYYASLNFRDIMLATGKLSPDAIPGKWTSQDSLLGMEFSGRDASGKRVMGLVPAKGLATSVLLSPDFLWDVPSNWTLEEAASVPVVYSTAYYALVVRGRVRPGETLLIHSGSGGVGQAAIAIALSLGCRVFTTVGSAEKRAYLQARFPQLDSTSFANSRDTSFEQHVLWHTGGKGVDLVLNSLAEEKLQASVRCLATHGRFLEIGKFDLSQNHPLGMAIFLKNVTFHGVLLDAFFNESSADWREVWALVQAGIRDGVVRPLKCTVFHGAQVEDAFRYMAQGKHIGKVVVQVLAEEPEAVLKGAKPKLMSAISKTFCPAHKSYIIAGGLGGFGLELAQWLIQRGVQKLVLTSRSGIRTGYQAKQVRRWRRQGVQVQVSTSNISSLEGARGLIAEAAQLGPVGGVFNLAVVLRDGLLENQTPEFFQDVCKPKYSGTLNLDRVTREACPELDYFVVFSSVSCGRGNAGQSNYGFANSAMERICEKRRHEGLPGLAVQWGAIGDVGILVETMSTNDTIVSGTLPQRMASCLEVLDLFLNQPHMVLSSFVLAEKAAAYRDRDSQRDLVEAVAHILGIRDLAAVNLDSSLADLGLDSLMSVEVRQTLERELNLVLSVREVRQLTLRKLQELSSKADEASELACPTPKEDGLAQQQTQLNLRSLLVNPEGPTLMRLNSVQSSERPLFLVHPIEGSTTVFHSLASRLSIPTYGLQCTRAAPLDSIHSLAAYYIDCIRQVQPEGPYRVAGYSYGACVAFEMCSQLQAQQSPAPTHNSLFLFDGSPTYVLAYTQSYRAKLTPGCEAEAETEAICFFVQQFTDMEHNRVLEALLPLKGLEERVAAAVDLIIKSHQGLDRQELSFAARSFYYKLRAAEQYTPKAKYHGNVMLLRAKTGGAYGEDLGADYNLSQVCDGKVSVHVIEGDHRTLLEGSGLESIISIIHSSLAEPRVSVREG
MPTP block = mitochondrial permeability transition pore inhibitors, primary screen, biochemical, isolated mouse mitochondria, absorbance; AID 602449, 2012; 360,000 compounds, 1.4% hits; inhibition, % at 10 µM; Ca2+ swelling absorbance, 30 min;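 active = inhibition of 50% or more, scaled per plate between neutral and stimulator controls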;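 also: 0% = DMSO wells given calcium and 100% = 1 mM EGTA wells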
Rh123 counter = fluorescence retest of MPTP screen hits in isolated mitochondria, single concentration; shares compounds with MPTP block; membrane potential, Rhodamine 123 fluorescence; inhibition, % at 10 µM; 5,000 compounds, 78% hits; AID 624504, 2012; in the data active = inhibition above about 22%;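 also: 0% = DMSO vehicle and 100% = positive control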
MPTP abs DR = mitochondrial permeability transition pore inhibitors, dose response, biochemical, absorbance, uHTS hits; shares compounds with MPTP block; isolated mitochondria swelling; IC50, µM; 780 compounds, 58% hits; AID 651561, 2012; in the data active = IC50 below about 20 µM
MPTP cs DR = fluorescent counter-screen in isolated mitochondria, dose response, counter-screen for MPTP inhibitor project, biochemical, fluorescence, uHTS hits; shares compounds with MPTP block; isolated mitochondria counterscreen, fluorescence read-out; IC50, µM; 780 compounds, 49% hits; in the data active = IC50 below about 80 µM
Starred values were filed as active, the others as inactive; i = inactive; . = no result shown. Compounds with a hit are over-represented: about 3.8% of the library has one in this group of screens.

SMILES	aDG glyco act	H9c2 protect	CR mimetic SO	SUMO Mot1 rescue	FAS-TE inh	MPTP block	Rh123 counter	others
O=C(NC1C/C(=N/O)c2cc3c(cc21)OCO3)C(F)(F)F (stereo not given)	0.0	-0.8	105.3	-0.2	-5.5	145.0*	-7.5	MPTP abs DR=>100;MPTP cs DR=>80
COc1ccc(C(=O)N(C)CC2CCN(CCc3cccc(C(F)(F)F)c3)CC2)cc1C	0.2	-6.2	98.1	385.6	-1.1	53.1*	-3.2	MPTP abs DR=11.8*;MPTP cs DR=42.1*
Cc1ccc(C2CC2C(=O)NNC(=S)Nc2cccc(Cl)c2)cc1 (stereo not given)	-0.2	-13.7	78.4	29.0	14.4	60.6*	70.4*
O=C1COc2ccc(-c3csc(=Nc4ccc(OC(F)F)cc4)n3CC3CCCO3)cc2N1 (stereo not given)	-0.1	-19.8	106.1	172.5	18.7	24.5	.
COc1ccc(NC(=S)Nc2ccc(F)cc2)c(OC)c1	0.1	4.2	103.7	1.2	-8.7	-0.3	.
CN(C)CCCNS(=O)(=O)c1ccc(N2CCN(Cc3ccc4c(c3)OCO4)CC2)c([N+](=O)[O-])c1	3.2	-17.4	89.3	3.9	-8.6	87.2*	93.1*
CCSc1nnc(NC(=O)C(CC)(C(F)(F)F)C(F)(F)F)s1	0.5	-12.0	101.8	-13.9	-8.7	54.2*	106.4*
CC(C)(C)c1ccc(NC(=O)COC(=O)c2ccc(NS(=O)(=O)c3ccc(F)c(F)c3)cc2)cc1	0.1	-6.0	97.8	151.5	31.9	60.3*	60.5*
Cc1ccc(-c2nn(-c3ccccc3)cc2CSC(=N)N)cc1	0.7	-28.1	110.6	8.3	-234.0	99.1*	-24.9	MPTP abs DR=5.55*;MPTP cs DR=40.6*
NC(=O)NC(Cc1ccccc1)C(=O)N1CCN(S(=O)(=O)c2ccc(Cl)cc2)CC1 (stereo not given)	-0.2	3.1	97.8	-13.0	-3.7	-0.3	.
COC(=O)c1cc(Cl)c(NC(=O)c2ccc(C(C)(C)C)cc2)cc1OC	0.7	-10.0	93.6	5.8	16.3	0.2	.
CCCc1ccc(C(O)c2ncc(-c3ccccc3F)[nH]2)cc1 (stereo not given)	0.0	-18.3	.	.	7.4	1.3	.
Cc1ccc(C(=O)Nc2nc(=O)n(C(=O)CC(C)C)s2)cc1	-0.1	-12.7	119.8	0.0	-4.9	58.1*	78.0*
O=S(=O)(c1ccc(Br)s1)N1CCN(c2ccnc3cc(Cl)ccc23)CC1	0.6	-12.5	108.8	33.6	46.2	64.9*	36.0*
N#Cc1cn(Cc2ccco2)c(=O)[nH]c1=O	-0.2	-2.5	.	.	-3.7	-1.7	.
O=C(CCCCn1cnc2c(=S)nc[nH]c21)Nc1ccc(C(=O)O)c(O)c1	-0.2	6.2	.	.	-7.6	0.4	.
CCCCOc1nc2ccccc2nc1NS(=O)(=O)c1ccc(F)cc1	0.0	1.3	82.7	-10.5	-4.7	0.8	.
N#CC1=C(N)SC(N)=C(C#N)C1c1cccc(Oc2ccccc2)c1	0.0	-12.4	94.5	-19.7	-32.3	88.9*	69.7*
CC(C)[C@H](NC(=O)N1c2ccccc2NC(=O)[C@@H]1C(C)C)C(=O)N[C@@H](Cc1ccccc1)C(=O)O	0.0	5.5	114.2	-28.7	-7.7	2.1	.
OCCNCc1ccc(OCc2ccc(Cl)cc2Cl)cc1	2.4	1.9	98.2	79.9	-3.7	93.8*	-5.9	MPTP abs DR=4.17*;MPTP cs DR=>80
CCN(CC)S(=O)(=O)c1ccc2c(c1)c(=O)c(C(=O)NCc1ccco1)cn2C	0.4	-2.7	113.1	-4.1	6.8	-0.6	.
O=C(COC(=O)Cc1c(F)cccc1Cl)NNC(=O)c1ccccc1	0.0	4.5	107.0	389.2	-6.5	-1.3	.
O=c1cc(CN2CCCCC2)c2c(ccc3ccccc32)o1	-0.1	-4.0	.	.	37.5	0.2	.
Cc1ccnc(Nc2nc(-c3c(C)nc4sccn34)cs2)c1	1.6	-8.3	91.7	-18.7	14.5	63.3*	21.0*
FC(F)Sc1ccc(NC(=S)NC2CCCCC2)cc1	0.9	-14.8	101.0	2.0	16.5	101.2*	79.0*
SMILES	aDG glyco act	H9c2 protect	CR mimetic SO	SUMO Mot1 rescue	FAS-TE inh	MPTP block	Rh123 counter	others
Cn1cccc1C(NC(=O)c1ccccc1)C(Cl)(Cl)Cl (stereo not given)	-0.4	3.8	93.7	3.3	3.4	-0.5	.
CC1CCCN(CCCNC(=O)CN2C(=O)COc3ccccc32)C1 (stereo not given)	-0.2	0.9	97.3	62.0	-5.4	0.7	.
CSc1ccccc1CNc1nc(NCC2CC2)nc2ccsc12	0.3	-17.2	.	.	10.2	91.2*	102.3*
O=C(Nc1cccc(F)c1)c1cc(S(=O)(=O)NCCC2=CCCCC2)ccc1F	1.3	-23.3	98.2	8.4	36.3	62.6*	77.6*
CCOc1ccc(C(=O)Nc2ccc(S(=O)(=O)N3CCN(C)CC3)cc2)cc1	0.1	-2.4	101.8	8.5	4.4	0.6	.
O=C(Nc1ccc([N+](=O)[O-])cc1)N1CCCCCC1	-0.2	-1.7	112.6	-1.1	1.5	61.8*	95.8*
Cc1ccc(C(=O)N2C(CC(=O)Nc3ccc(Cl)cc3)C(=O)NC3CCCCC32)cc1 (stereo not given)	-0.1	0.5	112.3	15.4	8.2	1.6	.
O=c1[nH]nc(Cc2ccc3ccccc3n2)c2ccccc12	0.1	39.1	97.4	95.3	-5.3	13.5	.
O=S(=O)(c1ccccc1)c1nc(Nc2cccc(O)c2)sc1Cl	0.7	-21.6	109.3	-12.1	7.9	54.0*	39.4*
C=CCc1ccccc1OCCSc1nc2ccc([N+](=O)[O-])cc2s1	-0.1	-13.4	85.3	-4.0	19.7	83.6*	40.9*
CC(C)(C)c1cnnn1-c1ccc(/C=N/Nc2ccc([N+](=O)[O-])cc2)cc1	3.4	-18.3	106.8	i	25.8	73.5*	68.3*
Nc1cc(S(=O)(=O)Nc2cc(Cl)ccc2Cl)ccc1N1CCOCC1	0.0	-15.9	77.6	.	-4.3	61.1*	18.3	MPTP abs DR=i;MPTP cs DR=54.5*
COCCn1c(SCC(=O)N2CCCC2)nc2c([nH]c3ccccc32)c1=O	-0.1	4.8	98.2	-12.9	-1.9	-0.6	.
COc1ccc(CCN2C(=S)N(C)C(=O)C2CC(=O)Nc2ccc(OC)cc2)cc1 (stereo not given)	0.2	3.4	95.0	201.7	14.3	-0.9	.
CSc1cccc(NC(=O)Nc2ccccc2)c1	0.7	2.3	103.4	.	-0.5	87.9*	110.3*
